# Data reported in PubChem BioAssay AID1159580 (chemical genetic matrix, 2015).
# “And” between values parts separate entries of the source, which are not always exact repeats. Equal entries are not always repeated. Hit rate of the full screen: of about 5,500 compounds, about 2,000 (36%) were called active. About 18% were inconclusive and are not listed. Cut-off read from the data, not from the text of the source: active = normalized growth mostly below about 0.91 (no sharp cut-off); inconclusive = no clear call, values can overlap the other calls; inactive = mostly above about 0.92. The list shows a part of the results.
# Test: chemical genetic growth profiling, strain panel (AID 1159580);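 note: tested at 20 µM; growth read once vehicle control cultures reached saturation at 30 °C; 1 = growth at the plate median or of vehicle wells; lower values mean less growth of the strain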
# Details: S. cerevisiae deletion strains, growth OD
structure (smiles),measurement,setting,value
CC(C)=CCCC(C)[C@@H]1CC[C@]2(C)C3=C(CC[C@@]12C)C1(C)CC[C@H](O)C(C)(C)C1CC3 (stereo partly drawn),normalized growth,"locus YAL021C, strain ccr4, stronger effect = lower value",1.04 (inactive)
same,normalized growth,"locus YAL026C, strain drs2, stronger effect = lower value",1.04 (inactive)
same,normalized growth,"locus YAL030W, strain snc1, stronger effect = lower value",1.07 [resistant] (active)
same,normalized growth,"locus YBL061C, strain skt5, stronger effect = lower value",1.08 (inactive)
same,normalized growth,"locus YBR009C, strain hhf1, stronger effect = lower value",1.01 (inactive)
same,normalized growth,"locus YBR021W, strain FUR4, stronger effect = lower value",0.941 (inactive)
same,normalized growth,"locus YBR023C, strain chs3, stronger effect = lower value",1.08 (inactive)
same,normalized growth,"locus YBR171W, strain sec66, stronger effect = lower value",1.06 (inactive)
same,normalized growth,"locus YBR229C, strain ROT2, stronger effect = lower value",1.08 (inactive)
same,normalized growth,"locus YBR231C, strain swc5, stronger effect = lower value",1.09 [resistant] (active)
same,normalized growth,"locus YBR279W, strain paf1, stronger effect = lower value",1.07 [resistant] (active)
same,normalized growth,"locus YCL011C, strain gbp2, stronger effect = lower value",1.07 (inactive)
same,normalized growth,"locus YCL016C, strain dcc1, stronger effect = lower value",1.03 (inactive)
same,normalized growth,"locus YCL029C, strain bik1, stronger effect = lower value",1 (inactive)
same,normalized growth,"locus YCL061C, strain MRC1, stronger effect = lower value",1.06 (inactive)
same,normalized growth,"locus YCL069W, strain vba3, stronger effect = lower value",1.07 (inactive)
same,normalized growth,"locus YCR088W, strain abp1, stronger effect = lower value",1.08 [resistant] (active)
same,normalized growth,"locus YDL005C, strain med2, stronger effect = lower value",1.04 (inactive)
same,normalized growth,"locus YDL035C, strain GPR1, stronger effect = lower value",0.886 (inactive)
same,normalized growth,"locus YDL040C, strain nat1, stronger effect = lower value",1.08 [resistant] (active)
same,normalized growth,"locus YDL074C, strain BRE1, stronger effect = lower value",1.34 [resistant] (active)
same,normalized growth,"locus YDL101C, strain DUN1, stronger effect = lower value",1.02 (inactive)
same,normalized growth,"locus YDL185W, strain tfp1, stronger effect = lower value",1.01 (inactive)
same,normalized growth,"locus YDL192W, strain arf1, stronger effect = lower value",1.02 (inactive)
same,normalized growth,"locus YDR001C, strain nth1, stronger effect = lower value",1.07 (inactive)
same,normalized growth,"locus YDR069C, strain doa4, stronger effect = lower value",1.03 (inactive)
same,normalized growth,"locus YDR101C, strain arx1, stronger effect = lower value",0.967 (inactive)
same,normalized growth,"locus YDR137W, strain rgp1, stronger effect = lower value",0.774 (active)
same,normalized growth,"locus YDR159W, strain sac3, stronger effect = lower value",1.05 (inactive)
same,normalized growth,"locus YDR162C, strain NBP2, stronger effect = lower value",0.913 (inactive)
same,normalized growth,"locus YDR195W, strain ref2",1.13 (inactive)
same,normalized growth,"locus YDR297W, strain sur2, stronger effect = lower value",1.07 (inactive)
same,normalized growth,"locus YDR318W, strain mcm21, stronger effect = lower value",1.01 (inactive)
same,normalized growth,"locus YDR334W, strain swr1, stronger effect = lower value",1.05 (inactive)
same,normalized growth,"locus YDR335W, strain msn5, stronger effect = lower value",1.02 (inactive)
same,normalized growth,"locus YDR388W, stronger effect = lower value",1.03 (inactive)
same,normalized growth,"locus YDR392W, strain spt3, stronger effect = lower value",1.02 (inactive)
same,normalized growth,"locus YDR502C, strain sam2, stronger effect = lower value",0.989 (inactive)
same,normalized growth,"locus YEL003W, strain gim4, stronger effect = lower value",1.02 (inactive)
same,normalized growth,"locus YEL037C, strain rad23, stronger effect = lower value",1.06 (inactive)
same,normalized growth,"locus YEL061C, strain CIN8 (second series), stronger effect = lower value",1.06 (inactive)
same,normalized growth,"locus YER015W, strain faa2, stronger effect = lower value",1.08 [resistant] (active)
same,normalized growth,"locus YER016W, strain bim1, stronger effect = lower value",1.07 (inactive)
same,normalized growth,"locus YER110C, stronger effect = lower value",1.05 (inactive)
same,normalized growth,"locus YER111C, strain swi4, stronger effect = lower value",1.08 (inactive)
same,normalized growth,"locus YER155C, strain BEM2 (second series), stronger effect = lower value",1.09 (inactive)
same,normalized growth,"locus YER155C, strain BEM2, stronger effect = lower value",1.1 [resistant] (active)
same,normalized growth,"locus YER167W, strain BCK2, stronger effect = lower value",1.08 (inactive)
same,normalized growth,"locus YFR010W, strain ubp6, stronger effect = lower value",1 (inactive)
same,normalized growth,"locus YGL078C, strain dbp3, stronger effect = lower value",0.889 (active)
same,normalized growth,"locus YGL086W, strain mad1, stronger effect = lower value",1 (inactive)
same,normalized growth,"locus YGL167C, strain pmr1, stronger effect = lower value",1.08 (inactive)
same,normalized growth,"locus YGL173C, strain kem1, stronger effect = lower value",1.02 (inactive)
same,normalized growth,"locus YGL227W, strain vid30, stronger effect = lower value",1.07 (inactive)
same,normalized growth,"locus YGL240W, strain doc1, stronger effect = lower value",1.02 (inactive)
same,normalized growth,"locus YGL248W, strain PDE1, stronger effect = lower value",1.01 (inactive)
same,normalized growth,"locus YGL253W, strain hxk2, stronger effect = lower value",1.04 (inactive)
same,normalized growth,"locus YGR078C, strain PAC10, stronger effect = lower value",1.13 (inactive)
same,normalized growth,"locus YGR135W, strain pre9, stronger effect = lower value",0.996 (inactive)
same,normalized growth,"locus YGR252W, strain gcn5, stronger effect = lower value",0.985 (inactive)
same,normalized growth,"locus YHR013C, strain ard1, stronger effect = lower value",1.15 (inactive)
same,normalized growth,"locus YHR027C, strain rpn1, stronger effect = lower value",1.06 (inactive)
same,normalized growth,"locus YHR030C, strain SLT2, stronger effect = lower value",1.1 [resistant] (active) and 0.945 (inactive)
same,normalized growth,"locus YHR079C, strain IRE1 (second series), stronger effect = lower value",1.05 (inactive)
same,normalized growth,"locus YHR079C, strain IRE1, stronger effect = lower value",0.877 (inactive)
same,normalized growth,"locus YHR094C, strain hxt1, stronger effect = lower value",1.07 (inactive)
same,normalized growth,"locus YHR129C, strain ARP1, stronger effect = lower value",1.06 (inactive)
same,normalized growth,"locus YHR142W, strain chs7, stronger effect = lower value",1.03 (inactive)
same,normalized growth,"locus YHR200W, strain rpn10, stronger effect = lower value",1.01 (inactive)
same,normalized growth,"locus YIL066C, strain RNR3, stronger effect = lower value",1.03 (inactive)
same,normalized growth,"locus YIL073C, strain SPO22, stronger effect = lower value",1.43 [resistant] (active)
same,normalized growth,"locus YIL125W, strain kgd1, stronger effect = lower value",1.01 (inactive)
same,normalized growth,"locus YIR030C, strain dcg1, stronger effect = lower value",1.06 (inactive)
same,normalized growth,"locus YJL092W, strain hpr5, stronger effect = lower value",1.08 (inactive)
same,normalized growth,"locus YJL095W, strain BCK1 (second series), stronger effect = lower value",1.08 [resistant] (active)
same,normalized growth,"locus YJL095W, strain BCK1, stronger effect = lower value",1.14 (inactive) and 0.943 (inactive)
same,normalized growth,"locus YJL115W, strain asf1, stronger effect = lower value",1.06 (inactive)
same,normalized growth,"locus YJL129C, strain trk1, stronger effect = lower value",1.08 (inactive)
same,normalized growth,"locus YJL134W, strain LCB3, stronger effect = lower value",1.07 [resistant] (active)
same,normalized growth,"locus YJL154C, strain vps35, stronger effect = lower value",1.08 (inactive)
same,normalized growth,"locus YJL164C, strain tpk1, stronger effect = lower value",1.02 (inactive)
same,normalized growth,"locus YJL166W, strain qcr8, stronger effect = lower value",1.03 (inactive)
same,normalized growth,"locus YJL168C, strain set2, stronger effect = lower value",1.1 [resistant] (active)
